Source: PubChem BioAssay (EPA / NIEHS)
Active and inactive are the calls of the source. How the source made its calls: active means hit-call score of the fitted dose curve at least 0.9, where 1 is the maximum; inactive means score below 0.9.

Experiment: ATG_CRE_CIS: Attagene CIS-FACTORIAL HepG2 Assay for human cAMP Responsive Element (CRE) binding protein 3 (AID 2282926)
Conditions: HepG2 CRE cis-reporter, Attagene multiplexed mRNA; actives raise or lower the signal
Procedure: ATG_CIS is a cell-based, multiplexed-readout assay that uses HepG2, a human liver cell line, with measurements taken at 24 hours after chemical dosing in a 24-well plate.ATG_CRE_CIS is one of 52 assay component(s) measured or calculated from the ATG_CIS assay. It is designed to make measurements of mRNA induction, a form of inducible reporter, as detected with fluorescence intensity signals by Reverse transcription polymerase chain reaction (RT-PCR) and Capillary electrophoresis technology.Data from the assay component ATG_CRE_CIS was analyzed into 1 assay endpoint. This assay endpoint, ATG_CRE_CIS, was analyzed with bidirectional fitting relative to DMSO as the negative control and baseline of activity. Using a type of inducible reporter, measures of mRNA for gain or loss-of-signal activity can be used to understand the reporter gene at the transcription factor-level as they relate to the gene CREB3. Furthermore, this assay endpoint can be referred to as a primary readout, because this assay has produced multiple assay endpoints where this one serves a reporter gene function. To generalize the intended target to other relatable targets, this assay endpoint is annotated to the dna binding intended target family, where the subfamily is basic leucine zipper.
Human liver HepG2 cells are transiently transfected with multiple reporter transcription units (MRTUs) in 6-well plates using FuGene 6 reagent (Roche; 3 ml FuGene/1 mg DNA). The MRTU constructs are regulated by a cis-regulating element (promoter). […] A major difference between the CIS and TRANS system is that in CIS activities of endogenous TFs are measured, whereas the TRANS assay evaluates changes in activities of exogenous, chimeric NR-Gal4 proteins. […] At the end of 24 hour incubation, total RNA was isolated using TriZol reagent (Invitrogen). The isolated RNA is then reverse-transcribed using oligo(dT) primer and Mo-MLV reverse transcriptase (Invitrogen) with DNAse I (Ambion) treatment for 30 min. The one-tenth of the produced cDNA was amplified by PCR using Taq DNA polymerase (Invitrogen) and two reporter sequence-specific primers. The PCR products were fluorescently labeled by primer extension with 6-arboxyfluorescein (6-FAM) 5'-labeled reporter sequence-specific primer (2 min at 95 C, 20 s at 68 C and 10 min at 72 C) and these products were digested with 5U of HpaI (New England Biolabs) for 2h at 37 C. The fragments were purified using Qiaquick PCR columns (Qiagen), analyzed on an ABI 3130xL genetic analyzer (Applied Biosystems) with peak positions identified by using a set of X-rhodamine (ROX)-labeled MapMarker1000 molecular weight standards (BioVentures). The raw capillary electrophoresis data was processed using Attagraph software (Attagene).
With `CCCCC(CC)COCCC#N` (stereo not given) the outcome was “inactive”. In the case of `Nc1ccc(S(N)(=O)=O)cc1`, the outcome is reported as “inactive”. With `C=CC(=O)OCC(O)COc1ccccc1` (stereo not given) the outcome was “inactive”. For `O=c1cc(-c2ccccc2)oc2cc(O)cc(O)c12`, the outcome was “inactive”. With `CCOc1ccccc1OCC` the outcome was “inactive”. For `CC(C)C[C@H]1C(=O)N2CCC[C@H]2[C@]2(O)O[C@](NC(=O)[C@@H]3C=C4c5cccc6[nH]c(Br)c(c56)C[C@H]4N(C)C3)(C(C)C)C(=O)N12`, the outcome was “inactive”. For `CCCCCCOC(=O)CC`, the outcome was “inactive”. In the case of `O=C1c2ccccc2C(=O)N1SC1CCCCC1`, the outcome is reported as “inactive”. In the case of `CC(C)C(C)(C)C(C)(C)C(C)(C)S`, the outcome is reported as “inactive”. In the case of `CCCCCNCCCCC`, the outcome is reported as “inactive”. With `c1ccc2sc(SN(C3CCCCC3)C3CCCCC3)nc2c1` the outcome was “inactive”. With `CC(CC(C)(C)C)CC(C)(C)CC(C)(C)C` (stereo not given) the outcome was “inactive”. In the case of `CC(=O)Nc1ccc(CC(=O)O)cc1`, the outcome is reported as “inactive”. For `O=P(c1ccccc1)(c1ccccc1)c1ccccc1`, the outcome was “inactive”. For `CN(C)CCCN`, the outcome was “inactive”. With `COc1ccc(O)cc1` the outcome was “inactive”. For `CC[C@]12CCCN3CCc4c(n(c5ccccc45)[C@@](O)(C(=O)OC)C1)[C@@H]32`, the outcome was “inactive”. With `CC(C)(N)CO` the outcome was “inactive”. With `C=C(C)C(=O)O` the outcome was “inactive”. In the case of `CC(=O)Nc1ccccc1O`, the outcome is reported as “inactive”. In the case of `C=CC[N+](C)(C)CC=C`, the outcome is reported as “inactive”. For `Nc1nc2ccc([N+](=O)[O-])cc2s1`, the outcome was “inactive”. With `CCCCCCCCC` the outcome was “inactive”. In the case of `CCCCN`, the outcome is reported as “inactive”. In the case of `CC1(C)CCC(C)(C)c2cc(C(=O)Nc3ccc(C(=O)O)cc3)ccc21`, the outcome is reported as “inactive”. In the case of `CC(CN1c2ccccc2Sc2ccccc21)N(C)C` (stereo not given), the outcome is reported as “inactive”. In the case of `C=C(C)C(=O)O[C@H]1C[C@@H]2CC[C@@]1(C)C2(C)C`, the outcome is reported as “inactive”. In the case of `S=C(S)NCCNC(=S)S`, the outcome is reported as “inactive”. In the case of `CSc1nnc(C(C)(C)C)c(=O)[nH]1`, the outcome is reported as “inactive”. With `CC(C)c1cccc(O)c1` the outcome was “inactive”. With `O=C1CCCCCCCCCCCCCCO1` the AC50 was 120 µM (active). In the case of `Cc1ccc(S)cc1`, the outcome is reported as “inactive”. With `c1ccc2c(c1)c1cccc3ccc4cccc2c4c31` the outcome was “inactive”. In the case of `CC(c1cc2ccccc2s1)N(O)C(N)=O` (stereo not given), the outcome is reported as “inactive”. With `O=S(=O)(O)c1cccc2c(S(=O)(=O)O)cccc12` the outcome was “inactive”. For `Cc1ccc2n[nH]nc2c1`, the outcome was “inactive”. In the case of `O=C(O)CCCCCCCCCCC(=O)O`, the outcome is reported as “inactive”. For `CC(CCO)CCc1ccccc1` (stereo not given), the outcome was “inactive”. For `CC(=O)[O][Al][O]C(C)=O`, the outcome was “inactive”. For `N#Cc1nc(Cl)c(Cl)c(Cl)c1Cl`, the outcome was “inactive”.
